ChEMBL document CHEMBL4513216, “Probing the Open Global Health Chemical Diversity Library for Multistage-Active Starting Points for Next-Generation Antimalarials” (ACS Infect Dis, 2020)
About 8,600 (12%) of roughly 69,000 compounds showed an effect of 50% or more. For the sample, strong results were picked, then their nearest neighbours and some compounds at random.

System: Plasmodium berghei
Assay: Screen against P. berghei liver stage (PbLuc), transformed with Luciferase, at 10uM
Format: functional, HepG2
Conditions: tested at 10 uM

Row | SMILES | INHIBITION
1 | CC(C)CN1CCS(=O)(=O)[C@@H]2CCN(S(=O)(=O)C3CC3)CC[C@@H]21 | 12.1%
2 | COc1ncccc1CN1C[C@@H]2COC[C@]2(COCC(=O)N(C)C)C1 | -3.52%
3 | CN(C(=O)CN1CCCC1Cc1ccccc1)c1ccccc1 (centres undefined) | 68%
4 | Cc1nn(-c2cc(Cl)cc(Cl)c2)c(C)c1CCC(=O)O | 46.1%
5 | c1cnnc(N2CCCC2CNc2ncnc3ccccc23)c1 (centres undefined) | 64.7%
6 | CN(Cc1ccccc1)c1ncccc1CNC1CCC1 | 22.5%
7 | Cn1ncnc1NS(=O)(=O)c1ccc(F)cc1 | -3.59%
8 | CCC(=O)N1CCN(Cc2cnc(C)nc2)[C@H]2CS(=O)(=O)C[C@H]21 | 53.1%
9 | CC(C)(C)CCCC(=O)Nc1ccnn1C1CCS(=O)(=O)C1 (centres undefined) | 46.6%
10 | CS(=O)(=O)N1CCC(Nc2ccnc3ccc(Cl)cc23)CC1 | -20.6%
11 | Cc1nc(C(=O)N2CCCC2c2c(C)nn(C)c2Cl)ccc1C#N (centres undefined) | 0.914%
12 | O=C(CCC1CCCO1)NCCCC(=O)Nc1ccc(Cl)cc1 (centres undefined) | 36.8%
13 | Cc1ncc(C(=O)NCCNC(=O)Cc2cccc(F)c2)s1 | -13.5%
14 | O=C(NC1CCCc2nc(N3CCCCC3)ncc21)C1CCCC1 (centres undefined) | 40%
15 | Cc1ccc(CN2Cc3c(C(=O)N4CCOCC4)nn(C)c3C2)s1 | -17.1%
16 | COCCn1ccc2cc(C(=O)N3CCN(S(C)(=O)=O)CC3)ccc21 | -0.448%
17 | CN(C1CCN(C(=O)NCCc2ccc(F)cc2F)CC1)S(C)(=O)=O | 39.7%
18 | CN(C)CCN1C(=O)CCCC12CCCN(C(=O)c1ccncc1)C2 (centres undefined) | 5.68%
19 | COC(=O)C(C)(C)NC(=O)C1CC(=O)N(C2CCCC2)C1 (centres undefined) | 20.1%
20 | COCCNC(=O)[C@@H]1CC[C@@H]2[C@@H](CCN2c2ncc(F)cn2)O1 | 0.734%
21 | COCCC(=O)N1CCC2(CN(Cc3cccc(F)c3)C2)C1 | 4.27%
22 | CNC(=O)CNC(=O)c1ccc(-c2scnc2C)nc1 | -89.4%
23 | CCC1CN(CC(=O)N2CCN(C(C)=O)CC2)CCN1CCOC (centres undefined) | 4.52%

Row | SMILES | INHIBITION
24 | COCC(=O)N1CC[C@@H](N2CCN(C)CC2)[C@@H]1Cc1ccccc1 | 41.6%
25 | Nc1nnc(Cn2nnc(-c3ccccc3F)n2)s1 | 61.8%
26 | CCS(=O)(=O)CC(=O)NCC1(c2c(F)cccc2F)CCCC1 | 57.4%
27 | CN(C)C(=O)c1cncnc1-c1ccc(CNC(=O)C2CCCO2)cc1 (centres undefined) | 4.615%
28 | NC1CCCN(C(=O)c2csc(-c3ccc(C(F)(F)F)cc3)n2)CC1 (centres undefined) | 32.4%
29 | O=C(NC[C@H]1OC[C@@H]2CCN(C3CCOCC3)C[C@@H]21)c1ccncc1 | 36.2%
30 | CC(C)C(C)NC(=O)Nc1ccc(CS(=O)(=O)C(C)C)cc1 (centres undefined) | -4.68%
31 | CNCc1cn(C2CCN(CCC(C)c3ccccc3)CC2)nn1 (centres undefined) | 3.06%
32 | CC(C)c1cc(N[C@@H](CO)C(N)=O)n2nccc2n1 | 42.3%
33 | O=C(C1CCS(=O)(=O)CC1)N1CCC(Cc2ccc(F)cc2)CC1 | 57.3%
34 | O=C(CCn1ccc2cc(Br)ccc21)NC[C@@H]1CCCN2CCCC[C@H]12 | 49%
35 | Cc1cccnc1CN(C)c1ncnc2[nH]ccc12 | -76.9%
36 | O=C(C1CCCC1)N1CCCC(c2cccc(-n3ccnc3)n2)C1 (centres undefined) | 63.4%
37 | CCN(CC)c1nc2ccsc2c(=O)n1CCC(=O)NC1CCCC1 | 58.4%
38 | O=C(CNc1ccccc1S(=O)(=O)C(F)F)NCc1ccco1 | 33.2%
39 | N#Cc1c(Cl)nsc1NCc1ccc(N2CCSCC2)cc1 | 59.5%
40 | C=Cn1ncc(CN2C[C@@H]3CCCN3C[C@@H]2CCSC)c1C | 30.8%
41 | Cn1cnnc1S(=O)(=O)C1CCN(S(=O)(=O)c2ccccc2F)CC1 | 15.7%
42 | COCC(C)NC(=O)c1cn(C(C)C)cc2c(=O)[nH]nc1-2 (centres undefined) | 22%
43 | CC(C)C(=O)NS(=O)(=O)c1ccc(F)c(C(F)(F)F)c1 | 0.825%
44 | CC(=O)N1CCCC1c1ccc(CN2CCOCC2)cn1 (centres undefined) | 35.625%
45 | CS(=O)(=O)CCn1ccc(NC(=O)Cc2ccccc2Cl)n1 | 25.2%
46 | COc1ncccc1NC(=O)N1CCOCC1C (centres undefined) | 45.4%

Row | SMILES | INHIBITION
47 | CCc1nnc(Nc2cccc(C3CCN(CC4CC4)CC3)n2)s1 | 14.7%
48 | O=C(c1ccco1)N1CCCC(c2cc(C(F)(F)F)n3ncnc3n2)C1 (centres undefined) | 60.4%
49 | O=S(=O)(Cc1ccccc1)NCC1CCCN(Cc2cccs2)C1 (centres undefined) | 48.1%
50 | Cc1nc(Nc2ccc(Cl)cn2)sc1C(=O)NC(C)C | -86.5%
51 | Cc1noc(CN2CCC(c3ccnn3CCO)CC2)n1 | 49.6%
52 | CCOCC1c2c(ncn2C(C)C)CCN1C(=O)CC (centres undefined) | 29.8%
53 | CN1CCCC(Cc2cncc(C(=O)NC3CC3)c2)C1 (centres undefined) | 8.72%
54 | CC(=O)NCC(=O)NC1CCc2nccn2C1 (centres undefined) | 40.6%
55 | NC(=O)CN(C(=O)C1Cc2cc(Cl)ccc2O1)C1CCCC1 (centres undefined) | 6.83%
56 | O=C(Cc1c[nH]c2ccccc12)N1CCC(Nc2cccnc2)CC1 | -12.2%
57 | Cc1ccc(CN2CC[C@H]3[C@H]2CCN3S(=O)(=O)C2CC2)s1 | 13.7%
58 | CNC(=O)C1(CCCc2ccccn2)CN(Cc2coc(C)n2)C1 | 14.6%
59 | CCN1CC[C@]2(CN(C(=O)C3CCOCC3)C[C@H]2c2ccccc2)C1=O | 20.1%
60 | CCC(C)[C@H](N)c1nnc(SCC(=O)Nc2ccc(C)cc2C)o1 (some centres undefined) | 40.4%
61 | CN1CCN(CCCN(C)S(=O)(=O)C2CCCCC2)CC1 | 43.2%
62 | CC(C)N1CCC(C(=O)N(C)C(C)c2ccon2)CC1 (centres undefined) | 1.94%
63 | CSc1cccc(CN2CCC(CCC(=O)Nc3ccccc3)CC2)c1 | 47.7%
64 | CCCc1cnc(C)nc1N1CCC(Cc2cccc(C(N)=O)c2)C1 (centres undefined) | 52.2%
65 | Cc1ccoc1CNCc1nnc2n1CC(C(F)(F)F)CC2 (centres undefined) | 52.6%
66 | COc1ccc(C2(C(=O)N3C[C@@H](C(=O)O)[C@H](C(C)C)C3)CC2)cc1 | -17.3%
67 | O=C1CCCN1CCN1CC[C@@]2(O)CCN(c3ncccn3)C[C@H]2C1 | 51.2%
68 | CCCC(=O)N1CCC(Cc2ccccc2-c2ccccc2)(C(N)=O)C1 (centres undefined) | -31%
69 | Cc1cc2c(N3CCC(N(C)Cc4cnn(C)c4)CC3)ncnc2s1 | 75.7%
